Test [1] addresses Pantothenate synthetase (Mycobacterium tuberculosis (strain ATCC 25618 / H37Rv)) (UniProt P9WIL5). Kind of test: Recombinant Mtb pantothenate synthetase (PanC) inhibitors, coupled enzyme, confirmatory (AID 375; call rule not given here;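 further: 0% = full reaction with vehicle and 100% = no enzyme background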). As to conditions: coupled enzyme assay; at 10 µM, stronger effect = higher value.
A short description of test [2]: reducers of endogenous Her2 protein level, primary screen, SKBR3 breast tumor cells, AlphaScreen, ATP viability (AID 461;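 active means Her2 level under about 52% in both replicate screens, with viability over 70% of control, limit read from the data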;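 on Her2 level: lower value means less Her2 protein in the cells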;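 on viability: percent of carrier control wells set as 100% viability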). Conditions: 18-24 h, measured here: SKBR3 viability, ATP luminescence, at 10 µM.
Test [3] concerns the target Receptor tyrosine-protein kinase erbB-2 (Homo sapiens) (UniProt P04626). Described as above. Conditions: 18-24 h, at 10 µM, stronger effect = lower value.
The nature of test [4]: SK-BR-3 cell growth inhibitors, pilot screen, 24 h, human (AID 572;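 active means viability at or below 10% of carrier control in both of two separate runs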;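 further: compound exposure lasted between 18 and 24 h rather than exactly 24 h; 100% = carrier-treated control wells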). Conditions: SK-BR-3 viability, CellTiter-Glo luminescence, at 10 µM, stronger effect = lower value.
Test [5] can be described thus: HUVEC growth inhibition – cell-based, human, primary screen (AID 575;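 active means viability at or below 30% in both replicate assays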;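 further: 100% = median of untreated cell wells with 0.1% DMSO on each plate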). Conditions: HUVEC proliferation, CellTiter-Glo luminescence, 72 h; at 10 µM; stronger effect = lower value.
Test [6] can be described thus: growth inhibitors of H69AR lung tumor, primary screen, human, duplicate replicates (AID 580;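 active means viability at or under a set limit in both replicates, limit being median viability minus 3 SD, cut at about 48% in these data, passing the limit was not always enough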;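 further: 100% = mean luminescence of untreated wells and 0% = no signal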). Conditions: H69AR lung tumor cells viability, ATP luminescence, 72 h; at 10 µM; stronger effect = lower value.
Test [7] in a line: reversal of MRP1-mediated doxorubicin resistance, pilot screen, H69AR cells, doxorubicin co-treatment (AID 601;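 active means viability loss from added drug above about 55%, and viability with drug at most 40%, in both replicates, limit read from the data, passing the limit was not always enough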). Conditions: CellTiter-Glo, 72 h, at 10 µM; for differential viability (reversal): stronger effect = higher value.
The nature of test [8]: 384-well plate pilot, post-Golgi transport modulator project, inhibition of yeast transport mutant growth (AID 636; in the data active means inhibition above about 31%). Conditions: absorbance 615 nm, about 18 h, stronger effect = higher value.
Test [9] can be described thus: growth suppression of yeast trafficking mutant, preliminary HTS, modulators of trafficking downstream of Golgi apparatus project, 1536-format plate, OD 615 nm (AID 637; in the data active means inhibition above about 30%). As to conditions: yeast transport mutant growth, absorbance 615 nm, 18 h; stronger effect = higher value.
Test [10] can be described thus: OD615 S. cerevisiae growth inhibition, permissive medium, pilot counter-assay, permissive growth control for S. cerevisiae lifespan shortening project (AID 705;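 active means growth inhibition above 25% in both replicates, a cutoff set 3 SD above the mean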). Conditions: OD615, 24 h, at 10 µM, stronger effect = higher value.
Test [11] is described as follows: Restrictive medium S. cerevisiae growth inhibition, OD615, pilot screen of yeast lifespan reduction project, restrictive growth control (AID 706;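 active means growth inhibition above a set limit, 3 SD over mean compound inhibition, in both replicates, cut at about 43% in these data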;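 further: modified DeaD lifespan yeast strain shifted to restrictive glucose medium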). As to conditions: OD615, 48 h, at 10 µM, stronger effect = higher value.
Test [12] in a line: viability gain of MRP-1-high H69AR cells under doxorubicin, pilot screen, MRP-1 activator project, CellTiter-Glo, duplicate (AID 807;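 active means viability increase at or above a cutoff of the median across tested compounds plus 3 SD, cut at about 8.5% in these data, passing the limit was not always enough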;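 further: compound pretreatment 18-22 h then 72 h combined with doxorubicin; 0% = doxorubicin alone and 100% = vehicle without doxorubicin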). As to conditions: H69AR viability with doxorubicin, CellTiter-Glo luminescence; at 10 µM; stronger effect = higher value.
Test [13] is described as follows: growth suppression of beta-catenin knockout HCT116, pilot screen, human colon tumor cells (AID 823;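 active means cell viability at or below a set limit in both duplicate runs, the limit being the all-compound median minus 4 SD, cut at about 23% in these data, passing the limit was not always enough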;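 further: 0% = wells killed by 20 µM Hyamine and 100% = untreated DMSO cell wells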). As to conditions: CellTiter-Glo, 60 h, at 10 µM, stronger effect = lower value.
Test [14] is described as follows: growth suppression of PTEN-deleted HCT116, pilot screen, cell-based, HCT116 clonal line, CellTiter-Glo (AID 824;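 active means viability at or below 27.92% in each of two runs, the all-compound median minus 4 SD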;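 further: 0% = 20 µM Hyamine control and 100% = vehicle cell control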). As to conditions: 60 h, at 10 µM, stronger effect = lower value.
Test [15] is described as follows: inhibitors of the yeast RAM network, pilot screen, dse1pr::URA3 reporter, 5-FOA selection (AID 869;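 active means inhibition over a set limit, the all-compound mean plus 3 SD, in both replicate runs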;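 further: 0% = DMSO wells with no growth and 100% = 10 µM 1-NA-PP1 with full growth; RAM network block rescues cells from 5-FOA so hits raise OD615 growth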). Conditions: S. cerevisiae dse1pr::URA3 5-FOA growth, OD615, 2 d, at 10 µM, stronger effect = higher value.
Test [16] can be described thus: RAM signaling pathway blockade in yeast – S. cerevisiae, Pdr1DBD-CYC8 efflux-inhibited sensitized strain, primary screen (AID 1298).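 Further: 0% = DMSO untreated cells without growth and 100% = 10 µM 1-NA-PP1 full growth; higher means more yeast growth rescued from 5-FOA killing.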 As to conditions: S. cerevisiae cbk1-as DSE1-URA3 strain, 5-FOA growth OD615, 2 d; at 50 µM; stronger effect = higher value.
Where [17] appears, read: H69AR cells + 2 uM doxorubicin, measured here: viability with 2 uM doxorubicin, stronger effect = lower value.
The mark [18] stands for this setting: H69AR cells, compound alone cytotoxicity.

Results filed as inconclusive are left out. Calls of active or inactive are those of the source.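 How the source made its calls, unless noted: active means RAM network inhibition above 8.4% in each of two replicates, 3 SD over the compound average; inconclusive means above 8.4% inhibition in only one replicate; inactive means 8.4% inhibition or less in each replicate.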

Chain of Receptor tyrosine-protein kinase erbB-2 (Homo sapiens) (P04626 whole entry, looked up): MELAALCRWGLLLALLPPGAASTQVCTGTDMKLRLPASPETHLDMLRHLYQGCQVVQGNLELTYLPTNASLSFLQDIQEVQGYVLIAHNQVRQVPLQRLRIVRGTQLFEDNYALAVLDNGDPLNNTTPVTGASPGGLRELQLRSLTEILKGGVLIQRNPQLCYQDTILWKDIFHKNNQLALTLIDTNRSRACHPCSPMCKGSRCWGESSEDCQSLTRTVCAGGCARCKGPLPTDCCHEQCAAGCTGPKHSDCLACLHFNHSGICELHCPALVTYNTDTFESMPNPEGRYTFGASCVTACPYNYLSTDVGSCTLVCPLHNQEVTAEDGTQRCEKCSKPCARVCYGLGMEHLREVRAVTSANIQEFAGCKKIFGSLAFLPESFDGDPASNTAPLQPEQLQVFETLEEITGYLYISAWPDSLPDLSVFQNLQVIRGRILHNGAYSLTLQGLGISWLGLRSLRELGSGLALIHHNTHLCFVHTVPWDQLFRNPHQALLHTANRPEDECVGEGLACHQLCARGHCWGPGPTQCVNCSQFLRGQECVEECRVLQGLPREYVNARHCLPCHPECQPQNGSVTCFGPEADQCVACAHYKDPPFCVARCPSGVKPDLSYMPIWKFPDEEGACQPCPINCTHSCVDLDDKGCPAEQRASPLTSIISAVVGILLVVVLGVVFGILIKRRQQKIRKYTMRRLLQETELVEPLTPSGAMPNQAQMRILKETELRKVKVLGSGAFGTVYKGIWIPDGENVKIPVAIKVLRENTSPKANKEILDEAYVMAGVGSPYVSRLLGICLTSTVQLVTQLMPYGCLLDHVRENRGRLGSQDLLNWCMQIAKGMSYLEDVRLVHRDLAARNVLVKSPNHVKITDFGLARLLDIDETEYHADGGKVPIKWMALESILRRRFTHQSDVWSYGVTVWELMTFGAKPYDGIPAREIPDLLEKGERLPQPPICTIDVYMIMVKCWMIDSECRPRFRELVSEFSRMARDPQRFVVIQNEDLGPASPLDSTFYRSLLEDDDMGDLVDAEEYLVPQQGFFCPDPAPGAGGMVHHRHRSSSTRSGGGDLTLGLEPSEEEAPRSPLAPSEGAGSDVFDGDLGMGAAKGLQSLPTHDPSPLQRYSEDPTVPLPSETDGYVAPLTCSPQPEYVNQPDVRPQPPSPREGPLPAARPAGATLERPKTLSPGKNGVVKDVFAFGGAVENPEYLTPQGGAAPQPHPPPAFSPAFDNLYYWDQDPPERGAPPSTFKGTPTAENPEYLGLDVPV
Chain of Pantothenate synthetase (Mycobacterium tuberculosis (strain ATCC 25618 / H37Rv)) (P9WIL5 whole entry, looked up): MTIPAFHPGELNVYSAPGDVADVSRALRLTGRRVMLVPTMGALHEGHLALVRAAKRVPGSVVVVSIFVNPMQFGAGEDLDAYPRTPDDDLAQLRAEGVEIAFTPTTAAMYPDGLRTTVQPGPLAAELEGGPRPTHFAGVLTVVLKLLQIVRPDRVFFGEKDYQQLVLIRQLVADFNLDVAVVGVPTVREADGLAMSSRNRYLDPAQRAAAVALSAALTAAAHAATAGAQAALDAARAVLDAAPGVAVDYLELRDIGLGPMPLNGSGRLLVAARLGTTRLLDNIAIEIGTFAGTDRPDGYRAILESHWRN

For `Cc1cccc(-n2c(-c3ccco3)nc3ccccc3c2=O)n1`, the inhibition in [1] was 0% (inactive); in test [8] it was -0.54% (inactive); in [9], 49.3% (active); in test [15] it was 0.505% (inactive). The viability in test [2] is 105%; in [4], 105% (inactive); in test [5], 111% (inactive); in test [6], 87.9% (inactive); in test [7] (setting [17]), 90%; in test [7] (setting [18]), 87.9%. The figures for the viability in [13] and in [14] were 108% (inactive) and 99.7% (inactive), respectively. For the same molecule, in [3], the Her2 level was 98.5% (inactive). Also, the differential viability (reversal) in test [7] (H69AR cells + 2 uM doxorubicin) was -2.13% (inactive). The figures for the growth inhibition in [10] and in test [11] were -16.8% (inactive) and -15.7% (inactive), respectively. The viability increase in test [12] was 0.12% (inactive). The RAM network inhibition in test [16] is 0.8% (inactive).
On to `CCOc1ccc(C2SCC(=O)Nc3c2c(=O)[nH]n3C2CCCCCC2)cc1` (stereo not drawn), for which the inhibition in test [1] is 0% (inactive); in [8], -5.2% (inactive); in [9], -7.62% (inactive); in test [15], 2.26% (inactive). For the same molecule, the viability in [2] was 110%; in test [4] it was 110% (inactive); in test [5], 63.8% (inactive); in [7] (setting [17]) it was 57.2%; in test [7] (setting [18]), 58.3%; in [13] it was 97.7% (inactive). For the same molecule, the Her2 level in [3] is 108% (inactive). For the same molecule, in test [7] (H69AR cells + 2 uM doxorubicin), the differential viability (reversal) was 1.13% (inactive). The growth inhibition in [10] was -17.8% (inactive); in test [11] it was -3.29% (inactive). Besides, the viability increase in test [12] is -7.49% (inactive). Further, in test [16], the RAM network inhibition was 4% (inactive).
Take `CCCCNC(=O)c1c(N)n(CCCOC)c2nc3ccccc3nc12`: the inhibition is 0% (inactive) in [1], 1.1% (inactive) in test [8], 5.24% (inactive) in test [9] and 0.37% (inactive) in test [15]. Besides, the viability in [2] was 89%; in test [4], 89% (inactive); in test [5], 71.8% (inactive); in test [7] (setting [17]) it was 79.4%; in test [7] (setting [18]), 54%; in test [13] it was 68.5% (inactive). The viability in test [14] is 67.8% (inactive). The Her2 level in test [3] is 82% (inactive). Besides, the differential viability (reversal) in [7] (H69AR cells + 2 uM doxorubicin) is -25.4% (inactive). The growth inhibition was 1.92% (inactive) in test [10] and -1.88% (inactive) in test [11]. In addition, the viability increase in [12] was -6.16% (inactive). Also, the RAM network inhibition in test [16] was -3.2% (inactive).
`O/N=C/c1c[nH]c2ccccc12`: the growth inhibition in test [10] is 4.87% (inactive); in [11], 0.865% (inactive). Also, the viability increase in test [12] is -4.62% (inactive). Besides, the viability in test [13] is 99.9% (inactive); in [14], 94.4% (inactive). Moreover, in test [15], the inhibition is 2.54% (inactive). Besides, the RAM network inhibition in test [16] was 3.59% (inactive).
`CC1(C)Cc2c(sc3c2C(=O)NC(c2cccnc2)N3)CO1` (stereo not drawn): the inhibition in test [1] was 7% (inactive); in test [8], -3.47% (inactive); in [9], 1.48% (inactive); in [15], 1.58% (inactive). Further, the viability in test [2] was 113%; in test [4], 113% (inactive); in test [5], 102% (inactive); in [6], 98.5% (inactive); in test [7] (setting [17]) it was 85.7%; in test [7] (setting [18]), 98.5%. In addition, the viability in [13] is 107% (inactive). Moreover, the Her2 level in [3] is 83.5% (inactive). In test [7] (H69AR cells + 2 uM doxorubicin), the differential viability (reversal) is 12.8% (inactive). Moreover, the growth inhibition is -16.3% (inactive) in [10] and 11.8% (inactive) in test [11]. The viability increase in test [12] was -2.97% (inactive). The RAM network inhibition in [16] is 5.15% (inactive).
Take `CN1C(=O)C(Cc2cccc3ccccc23)C(=O)N(C)C1=O`: the inhibition was 6% (inactive) in test [1], -5.81% (inactive) in test [8], 0.98% (inactive) in test [9] and 0.305% (inactive) in [15]. The viability in test [2] was 73.5%; in test [4], 73.5% (inactive); in test [5], 95.4% (inactive); in test [6], 85.2% (inactive); in test [7] (setting [17]) it was 92.4%; in [7] (setting [18]) it was 85.2%. Moreover, the viability in test [13] is 92.5% (inactive); in [14], 89.7% (inactive). In test [3], the Her2 level is 94% (inactive). For the same molecule, in test [7] (H69AR cells + 2 uM doxorubicin), the differential viability (reversal) is -7.14% (inactive). In addition, the growth inhibition was -20.9% (inactive) in test [10] and -4.64% (inactive) in [11]. Moreover, in test [12], the viability increase was -2.39% (inactive). The RAM network inhibition in [16] is 1.47% (inactive).
With `Cn1c(O)c(C=NCCOc2ccc(Cl)cc2)c(=O)n(C)c1=O`, the values for the growth inhibition in test [10] and in [11] were 4% (inactive) and 0.245% (inactive), respectively. Also, the viability increase in [12] is 2.29% (inactive). In addition, the viability in [13] is 93.2% (inactive); in [14] it was 93.7% (inactive). Also, the inhibition in test [15] is 1.06% (inactive). Moreover, in test [16], the RAM network inhibition is 4.1% (inactive).
For the molecule `COc1ccc(C2SCC(=O)Nc3c2c(=O)[nH]n3C2CCCCCC2)cc1OC` (stereo not drawn), the inhibition was 6% (inactive) in [1], -5.6% (inactive) in [8], 4.1% (inactive) in test [9] and 0.915% (inactive) in test [15]. For the same molecule, the viability was 124% in [2]; 124% (inactive) in [4]; 105% (inactive) in test [5]; 91.3% (inactive) in test [6]; 83.8% in [7] (setting [17]); 91.3% in test [7] (setting [18]). Moreover, the viability in test [13] is 92.4% (inactive). Also, in test [3], the Her2 level is 89% (inactive). Further, the differential viability (reversal) in test [7] (H69AR cells + 2 uM doxorubicin) was 7.54% (inactive). Moreover, the growth inhibition is -18.6% (inactive) in [10] and -6.19% (inactive) in [11]. Also, in [12], the viability increase was -4.42% (inactive). Moreover, in [16], the RAM network inhibition is 1.3% (inactive).
Consider `COc1ccc(OC)c(N2C(=O)NC(=O)C(CCc3ccncc3)(CCc3ccncc3)C2=O)c1`, for which the inhibition in [1] is 0% (inactive); in test [8], 0.79% (inactive); in test [9], 11.3% (inactive); in [15] it was 2.2% (inactive). The viability was 105% in test [2]; 105% (inactive) in [4]; 91% (inactive) in test [5]; 82.8% (inactive) in test [6]; 91.7% in [7] (setting [17]); 82.8% in test [7] (setting [18]). For the same molecule, the viability was 94.8% (inactive) in test [13] and 94.2% (inactive) in test [14]. Also, in test [3], the Her2 level was 112% (inactive). Also, the differential viability (reversal) in [7] (H69AR cells + 2 uM doxorubicin) was -8.92% (inactive). The growth inhibition in test [10] was -15.9% (inactive); in test [11] it was -9.8% (inactive). Besides, in [12], the viability increase was -1.85% (inactive). For the same molecule, the RAM network inhibition in test [16] is 0.12% (inactive).
On to `COc1ccccc1/C=C1/C(=N/O)C2CCN1CC2`, for which the inhibition is 0% (inactive) in test [1], -2.34% (inactive) in test [8], 0% (inactive) in [9] and 0.7% (inactive) in test [15]. Also, the viability is 104% in [2]; 104% (inactive) in [4]; 109% (inactive) in test [5]; 104% (inactive) in test [6]; 95% in [7] (setting [17]); 104% in [7] (setting [18]). The values for the viability in [13] and in test [14] were 99.8% (inactive) and 99.4% (inactive), respectively. Further, the Her2 level in [3] was 102% (inactive). Besides, the differential viability (reversal) in test [7] (H69AR cells + 2 uM doxorubicin) is 8.7% (inactive). Besides, the growth inhibition in test [10] was -14.3% (inactive); in test [11] it was -13.2% (inactive). In test [12], the viability increase was -1.4% (inactive). In test [16], the RAM network inhibition was 6.29% (inactive).

(Values after PubChem BioAssay.)
